# Reference: PubChem BioAssay AID1159580 (chemical genetic matrix, 2015)
# Values joined by “and” are separate entries in the source; they are usually repeats but may differ in a detail not shown here. Identical values can stand only once. Hit rate of the full screen: of about 5,500 compounds, about 2,000 (36%) were called active. Inconclusive results (about 18%) are left out. The list shows a part of the results. Unmarked numbers belong to inactive results. Rule as the data show it: active = normalized growth mostly below about 0.91 (no sharp cut-off); inconclusive = no clear call, values can overlap the other calls; inactive = mostly above about 0.92.
# Assay: chemical genetic growth profiling, strain panel (AID 1159580);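 also: tested at 20 µM; growth read once vehicle control cultures reached saturation at 30 °C; 1 = growth at the plate median or of vehicle wells; lower values mean less growth of the strain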
# Settings: S. cerevisiae deletion strains, growth OD
# [1] = locus YGR052W, strain FMP48, stronger effect = lower value
# [2] = locus YHR030C, strain SLT2, stronger effect = lower value
# [3] = locus YHR079C, strain IRE1, stronger effect = lower value
# [4] = locus YHR082C, strain KSP1, stronger effect = lower value
# [5] = locus YJL095W, strain BCK1, stronger effect = lower value
# [6] = locus YJR066W, strain TOR1, stronger effect = lower value
# [7] = locus YKL203C, strain TOR2, stronger effect = lower value
# [8] = locus YLR113W, strain HOG1, stronger effect = lower value
# [9] = locus YNL183C, strain NPR1, stronger effect = lower value
# [10] = locus YNL207W, strain RIO2, stronger effect = lower value
# [11] = locus YOR119C, strain RIO1, stronger effect = lower value
# [12] = locus YOR231W, strain MKK1, stronger effect = lower value
# [13] = locus YPL256C, strain CLN2, stronger effect = lower value
compound,measurement,setting,value
COc1cc(OC)cc(N2C(=O)C=CC2=O)c1,normalized growth,"locus YAL013W, strain DEP1, stronger effect = lower value",0.0543 (active)
same,normalized growth,"locus YBR229C, strain ROT2, stronger effect = lower value",0.0573 (active)
same,normalized growth,"locus YDL101C, strain DUN1, stronger effect = lower value",0.0709 (active)
same,normalized growth,"locus YDL134C, strain PPH21, stronger effect = lower value",0.0477 (active)
same,normalized growth,"locus YDR150W, strain NUM1, stronger effect = lower value",0.05 (active)
same,normalized growth,"locus YEL061C, strain CIN8, stronger effect = lower value",0.0533 (active)
same,normalized growth,[1],0.129 (active)
same,normalized growth,"locus YGR078C, strain PAC10, stronger effect = lower value",0.802 (active)
same,normalized growth,[2],0.0734 (active) and 0.115 (active)
same,normalized growth,[3],0.231 (active)
same,normalized growth,[4],0.112 (active)
same,normalized growth,"locus YHR087W, strain rtc3, stronger effect = lower value",0.0623 (active)
same,normalized growth,[5],0.127 (active)
same,normalized growth,"locus YJR043C, strain POL32, stronger effect = lower value",0.0486 (active)
same,normalized growth,[6],0.113 (active)
same,normalized growth,"locus YJR075W, strain HOC1, stronger effect = lower value",0.0671 (active)
same,normalized growth,"locus YKL171W, strain NNK1, stronger effect = lower value",0.0984 (active)
same,normalized growth,[7],0.107 (active)
same,normalized growth,"locus YLR039C, strain RIC1, stronger effect = lower value",0.0602 (active)
same,normalized growth,"locus YLR058C, strain SHM2 (second series), stronger effect = lower value",0.0529 (active)
same,normalized growth,"locus YLR085C, strain ARP6, stronger effect = lower value",0.0621 (active)
same,normalized growth,[8],0.184 (active)
same,normalized growth,"locus YLR262C, strain YPT6, stronger effect = lower value",0.0582 (active)
same,normalized growth,"locus YML094W, strain GIM5, stronger effect = lower value",0.0622 (active)
same,normalized growth,"locus YMR219W, strain ESC1, stronger effect = lower value",0.0491 (active)
same,normalized growth,"locus YMR263W, strain SAP30, stronger effect = lower value",0.0514 (active)
same,normalized growth,"locus YNL153C, strain GIM3, stronger effect = lower value",0.0557 (active)
same,normalized growth,[9],0.131 (active)
same,normalized growth,[10],0.0908 (active)
same,normalized growth,"locus YNL298W, strain CLA4 (second series), stronger effect = lower value",0.0613 (active)
same,normalized growth,"locus YNL322C, strain KRE1, stronger effect = lower value",0.0499 (active)
same,normalized growth,"locus YNR030W, strain Alg12, stronger effect = lower value",0.0629 (active)
same,normalized growth,[11],0.121 (active)
same,normalized growth,[12],0.185 (active)
same,normalized growth,"locus YPL055C, strain LGE1, stronger effect = lower value",0.07 (active)
same,normalized growth,"locus YPL241C, strain CIN2, stronger effect = lower value",0.0792 (active)
same,normalized growth,[13],0.146 (active)
same,normalized growth,"locus YPR135W, strain CTF4, stronger effect = lower value",0.18 (active)
COc1cc(N2C(=O)C=CC2=O)cc(OC)c1OC,normalized growth,"locus YAR019C, strain CDC15, stronger effect = lower value",0.924
same,normalized growth,"locus YBL105C, strain PKC1, stronger effect = lower value",0.958
same,normalized growth,"locus YBR135W, strain CKS1, stronger effect = lower value",0.95
same,normalized growth,"locus YBR136W, strain MEC1, stronger effect = lower value",0.935
same,normalized growth,"locus YBR160W, strain CDC28, stronger effect = lower value",0.958
same,normalized growth,"locus YDL017W, strain CDC7, stronger effect = lower value",0.975
same,normalized growth,"locus YDL028C, strain MPS1, stronger effect = lower value",0.958
same,normalized growth,"locus YDL108W, strain KIN28, stronger effect = lower value",0.952
same,normalized growth,"locus YDL132W, strain cdc53, stronger effect = lower value",0.94
same,normalized growth,"locus YDL214C, strain PRR2, stronger effect = lower value",0.159 (active)
same,normalized growth,"locus YDR052C, strain DBF4, stronger effect = lower value",0.959
same,normalized growth,"locus YDR054C, strain cdc34, stronger effect = lower value",0.947
same,normalized growth,"locus YDR226W, strain ADK1, stronger effect = lower value",0.928
same,normalized growth,"locus YDR477W, strain SNF1, stronger effect = lower value",0.176 (active)
same,normalized growth,"locus YER123W, strain YCK3, stronger effect = lower value",0.289 (active)
same,normalized growth,"locus YER133W, strain GLC7, stronger effect = lower value",0.226 (active)
same,normalized growth,"locus YFL009W, strain cdc4, stronger effect = lower value",0.968
same,normalized growth,"locus YFL029C, strain CAK1, stronger effect = lower value",0.915
same,normalized growth,"locus YFR003C, strain YPI1, stronger effect = lower value",0.989
same,normalized growth,"locus YFR019W, strain FAB1, stronger effect = lower value",0.378 (active)
same,normalized growth,"locus YFR028C, strain CDC14, stronger effect = lower value",0.928
same,normalized growth,"locus YGR040W, strain KSS1, stronger effect = lower value",0.191 (active)
same,normalized growth,[1],0.156 (active)
same,normalized growth,"locus YGR092W, strain DBF2, stronger effect = lower value",0.967
same,normalized growth,[2],0.385 (active)
same,normalized growth,[3],0.955
same,normalized growth,[4],0.147 (active)
same,normalized growth,"locus YIL147C, strain SLN1, stronger effect = lower value",0.982
same,normalized growth,[5],0.302 (active)
same,normalized growth,"locus YJL128C, strain PBS2, stronger effect = lower value",0.553 (active)
same,normalized growth,"locus YJR016C, strain ILV3, stronger effect = lower value",0.973
same,normalized growth,[6],0.133 (active)
same,normalized growth,"locus YKL048C, strain ELM1, stronger effect = lower value",0.947
same,normalized growth,"locus YKL193C, strain SDS22, stronger effect = lower value",0.939
same,normalized growth,[7],0.357 (active)
same,normalized growth,[8],0.156 (active)
same,normalized growth,"locus YMR001C, strain CDC5, stronger effect = lower value",0.928
same,normalized growth,"locus YMR205C, strain PFK2 (second series), stronger effect = lower value",0.941
same,normalized growth,"locus YMR277W, strain FCP1, stronger effect = lower value",0.926
same,normalized growth,"locus YNL006W, strain LST8, stronger effect = lower value",1
same,normalized growth,"locus YNL020C, strain ARK1, stronger effect = lower value",0.96
same,normalized growth,"locus YNL161W, strain CBK1, stronger effect = lower value",0.961
same,normalized growth,[9],0.143 (active)
same,normalized growth,[10],0.968
same,normalized growth,"locus YNL222W, strain SSU72, stronger effect = lower value",0.943
same,normalized growth,"locus YNL307C, strain MCK1 (second series), stronger effect = lower value",0.67
same,normalized growth,"locus YOL078W, strain AVO1, stronger effect = lower value",0.93
same,normalized growth,"locus YOR061W, strain CKA2, stronger effect = lower value",0.942
same,normalized growth,[11],0.311 (active)
same,normalized growth,[12],0.92
same,normalized growth,"locus YOR329C, strain SCD5, stronger effect = lower value",0.991
same,normalized growth,"locus YPL209C, strain IPL1, stronger effect = lower value",0.964
same,normalized growth,[13],0.129 (active)
same,normalized growth,"locus YPR025C, strain CCL1, stronger effect = lower value",0.95
same,normalized growth,"locus YPR106W, strain ISR1, stronger effect = lower value",0.924
same,normalized growth,"strain NNK1, stronger effect = lower value",0.977
same,normalized growth,"strain TSCII, stronger effect = lower value",0.933
